test system: Human papillomavirus type 1a E7 protein (residues 1-88); assay: HPV1a E7 small-molecule binders, primary screen, biochemical, small-molecule microarray, residues 1-88, 635 nm (AID 1129); settings: small-molecule microarray binding, fluorescence 635 nm; higher = more signal

Question: `CCCC[C@@H](O)C1=C(C)Cn2c(=O)n(-c3ccccc3)c(=O)n2[C@H]1CO` was tested. Which composite z-score did it give?
Answer: -0.432

Question: For `CCOC(=O)C[C@H]1[C@H](OC(=O)c2cc3ccccc3oc2=O)[C@@H](NC(=O)Cc2ccc(OC)cc2)c2cc(OCCCO)ccc2N1C(=O)Cc1ccc(OC)cc1`, which composite z-score is on record?
Answer: -0.624

Question: For `COC(=O)C1=CC(CCCO)=CC(c2ccc(CN3CCCC3)cc2)N(C)C=C1C(=O)OC` (stereo unspecified), which composite z-score is on record?
Answer: 0.821

Question: With `CCOC(=O)C[C@H]1[C@H](OC(=O)c2ccc(-c3ccccc3)cc2)[C@@H](NC(=O)c2ccc(-c3ccccc3)cc2)c2cc(OCCCO)ccc2N1C(=O)c1ccccc1` as the compound, how does the composite z-score read?
Answer: 1.09

Question: For `COc1ccc(C(=O)Nc2cccc(CN3C(=O)[C@]4(O[C@H](CC(=O)N(CCO)Cc5ccccc5)[C@@H]([Si](C)(C)c5ccc(OC)cc5)[C@@H]4C)c4ccccc43)c2)cc1`, which composite z-score is on record?
Answer: 1.07

Question: How did the composite z-score turn out when `O=C(N1CCOCC1)[C@]1(CCS(=O)(=O)c2ccccc2)N=C(c2ccc(OCCCO)cc2)O[C@@H]1c1ccccc1` was run?
Answer: 1.23

Question: Which composite z-score does the source give for `CC(C)c1ccc(NN2C(C(O)c3ccccc3)C=CC3C(=O)N(c4ccccc4)C(=O)C32)cc1` (stereo unspecified) here?
Answer: 1.19

Question: Which composite z-score does the source give for `COc1ccc([Si](C)(C)[C@H]2[C@H](CC(=O)N3CCC[C@H]3CO)O[C@@]3(C(=O)N(C)c4c(Br)cc(C)cc43)[C@@H]2C)cc1` here?
Answer: 1.22

Question: How did the composite z-score turn out when `COCCCNC(=O)[C@]1(Cc2ccccc2N=[N+]=[N-])N=C(c2ccc(OCCCO)cc2)O[C@@H]1c1ccccc1` was run?
Answer: 1.24

Question: For `[N-]=[N+]=NCc1ccccc1[C@H]1OC(c2ccc(OCCCO)cc2)=N[C@@]1(Cc1ccccc1N=[N+]=[N-])C(N)=O`, which composite z-score is on record?
Answer: 1.14

Question: `C=CC[C@]1(C(=O)NCC(O)CO)N=C(c2ccc(OCCCO)cc2)O[C@H]1c1ccccc1CN=[N+]=[N-]` (stereo partly specified) was tested. Which composite z-score did it give?
Answer: 1.22

Question: `C[C@]1(C(=O)NC2CC2)c2ccccc2C(=O)N(Cc2cc(F)cc(C(F)(F)F)c2)[C@H]1c1ccc(CO)cc1` was tested. Which composite z-score did it give?
Answer: -0.0534

Question: With `CC(C)N1CC=CC23O[C@@H]4/C=C\CCCOC(=O)C4[C@H]2C(=O)N(C(C)CO)[C@@H]3C1=O` (stereo partly specified) as the compound, how does the composite z-score read?
Answer: -0.829

Question: How did the composite z-score turn out when `CCOC(=O)C[C@H]1[C@H](OC(=O)c2ccccc2-c2ccccc2)[C@@H](NC(=O)CC(C)C)c2cc(OCCCO)ccc2N1C(=O)c1ccccc1` was run?
Answer: 0.0447

Question: With `CN(C)CCCCNC(=O)[C@H]1C[C@H]2C(=O)N[C@@H](CCCCN(C)C)C(=O)N2[C@H]1c1ccc(O)cc1` as the compound, how does the composite z-score read?
Answer: -0.102

Question: `CC(CO)N1C(=O)[C@@H]2[C@H]3C(=O)OCC=C[C@H]3OC23C=CCN(c2ccc4ccccc4c2)C(=O)[C@@H]13` (stereo partly specified) was tested. Which composite z-score did it give?
Answer: -1.21

Question: With `CC(C)N1C(=O)[C@@]2(Cc3ccccc31)c1ccccc1C(=O)N(Cc1ccccc1)[C@H]2c1ccc(CO)cc1` as the compound, how does the composite z-score read?
Answer: -0.299

Question: `CCOC(=O)C1=CC[C@@H](c2ccccc2)N(S(=O)(=O)c2ccc(C)cc2)[C@@H]1C#N` was tested. Which composite z-score did it give?
Answer: 1.15

Question: How did the composite z-score turn out when `COc1ccc([Si](C)(C)[C@@H]2[C@@H](CC(=O)N(CCO)Cc3ccccc3)O[C@]3(C(=O)N(Cc4cccc(I)c4)c4ccccc43)[C@H]2C)cc1` was run?
Answer: 1.12

Question: How did the composite z-score turn out when `CO[C@H]1O[C@H](CO)[C@@H](OC(=O)CCc2ccccc2)[C@@H]2OC(=O)[C@@H](Cc3ccc4ccccc4c3)C/C=C/C[C@H](Cc3ccc4ccccc4c3)C(=O)O[C@@H]12` was run?
Answer: 0.0444

Question: With `O=C1O[C@H](c2ccccc2)[C@H](c2ccccc2)N2[C@H]1[C@@H](C(=O)O)[C@]1(C(=O)Nc3ccccc31)[C@H]2c1ccc(OCCO)cc1` as the compound, how does the composite z-score read?
Answer: 0.823

Question: For `O=C1c2ccccc2[C@@]2(Cc3ccccc3N(CC(F)(F)F)C2=O)[C@H](c2ccc(CO)cc2)N1Cc1ccccc1`, which composite z-score is on record?
Answer: -0.404

Question: Which composite z-score does the source give for `COCCCNC(=O)[C@@]1(Cc2ccccc2I)c2ccccc2C(=O)N(C2CCCCC2)[C@H]1c1ccc(CO)cc1` here?
Answer: 1.02

Question: For `COCCOC(=O)N1C(=O)[C@@]2(c3cc(C#CC4(O)CCCCCC4)ccc31)[C@H](C(N)=O)[C@H]1C(=O)O[C@H](c3ccccc3)[C@H](c3ccccc3)N1[C@@H]2c1ccc(OCCO)cc1`, which composite z-score is on record?
Answer: 1.21

Question: For `CCCNC(=O)[C@@]1(Sc2ccc(C)cc2)CC(=O)N(Cc2cc(C(F)(F)F)cc(C(F)(F)F)c2)[C@@H]1c1ccc(CO)cc1`, which composite z-score is on record?
Answer: -0.0696

Question: `C=C(CCCC)/C(=C/C[C@@H](OC(C)=O)c1cccc(OCCO)c1)c1cc(C(=O)OC)ccc1OC` was tested. Which composite z-score did it give?
Answer: 0.0538

Question: `Cc1cccc([C@H]2C[C@H]3C(Br)=C[C@@]2(CO)C(=O)[C@]32CO2)c1` was tested. Which composite z-score did it give?
Answer: -0.15

Question: Which composite z-score does the source give for `CCCCN1CC=CC23O[C@@H]4/C=C\CCCOC(=O)C4[C@H]2C(=O)N(CCCCCCO)[C@@H]3C1=O` (stereo partly specified) here?
Answer: -0.0399

Question: Which composite z-score does the source give for `C=CCNC(=O)[C@@H]1[C@H]2C(=O)O[C@H](c3ccccc3)[C@H](c3ccccc3)N2[C@H](c2ccc(OCCO)cc2)[C@@]12C(=O)N(C(=O)OCCOC)c1ccccc12` here?
Answer: 1.19

Question: For `COc1ccc(C(=O)Nc2ccc(CN3C(=O)[C@]4(O[C@H](CC(=O)N(CCO)Cc5ccccc5)[C@@H]([Si](C)(C)c5ccc(OC)cc5)[C@@H]4C)c4ccccc43)cc2)cc1`, which composite z-score is on record?
Answer: 1.14

Question: Which composite z-score does the source give for `COC(=O)Cn1c(C(=O)N(C)C)cc2c1C[C@H]1CN(C(=O)c3ccccc3)[C@@](Cc3ccccc3)(C(=O)OC)[C@@H]21` here?
Answer: 0.278

Question: Which composite z-score does the source give for `CO[C@H]1O[C@H](CO)[C@@H](OC(=O)Nc2cccc(F)c2)[C@H](OC(=O)Nc2ccc3c(c2)OCO3)[C@@H]1OC(=O)Nc1ccc2c(c1)OCO2` here?
Answer: 1.29

Question: `COC(=O)[C@@]1(Cc2ccc(F)cc2)[C@H]2c3cc(C(=O)N(C)C)n(Cc4cccc5ccccc45)c3C[C@H]2CN1C(=O)c1ccccc1` was tested. Which composite z-score did it give?
Answer: 1.11

Question: `CCOC(=O)C[C@H]1[C@H](OC(=O)Cc2ccc3c(c2)OCO3)[C@@H](NC(=O)CC(C)C)c2cc(OCCCO)ccc2N1C(=O)c1ccc2ccccc2n1` was tested. Which composite z-score did it give?
Answer: 0.832

Question: With `O=C1O[C@H](c2ccccc2)[C@H](c2ccccc2)N2[C@H]1[C@@H](C(=O)N1CCN(c3ncccn3)CC1)[C@]1(C(=O)Nc3ccc(C#CC4(O)CCCCCC4)cc31)[C@H]2c1ccc(O)cc1` as the compound, how does the composite z-score read?
Answer: 1.2

Question: How did the composite z-score turn out when `COC(=O)C[C@H]1O[C@]2(C(=O)N(C)c3ccccc32)[C@@H](C)[C@@H]1[Si](C)(C)c1ccccc1` was run?
Answer: 0.941

From PubChem BioAssay
